{"source": "paper PMC5540273", "about": "(PLoS ONE, 2017)", "key": {"[1]": {"system": "PAK1", "details": "concentration: 1 μM, replicates: in singlicate, n = 1"}, "[2]": {"system": "PAK2", "details": "concentration: 1 μM, replicates: in singlicate, n = 1"}, "[3]": {"system": "PAK3", "details": "concentration: 1 μM, replicates: in singlicate; n = 1"}, "[4]": {"system": "PAK4", "details": "concentration: 1 μM, replicates: in singlicate; n = 1"}, "[5]": {"system": "PAK6", "details": "concentration: 1 μM, replicates: in singlicate; n = 1"}, "[6]": {"system": "PAK7", "details": "concentration: 1 μM, replicates: in singlicate, n = 1"}, "[7]": {"system": "T1, PCTK1", "T1 construct": "gene CDK16", "details": "concentration: 1 μM, replicates: in singlicate; n = 1"}, "[8]": {"system": "T2, PCTK2", "T2 construct": "gene CDK17", "details": "concentration: 1 μM, replicates: in singlicate, n = 1"}, "[9]": {"system": "T3, PCTK3", "T3 construct": "gene CDK18", "details": "concentration: 1 μM, replicates: in singlicate, n = 1"}, "[10]": {"system": "PDGFRA", "details": "concentration: 1 μM, replicates: in singlicate, n = 1"}}, "note": "Several values for one entry are separate records, joined by “and”; a condition that tells them apart may be missing. Identical values can stand only once. Like-named read-outs stand apart in the source and are kept apart here.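 Also: KINOMEscan kinase panel screen.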"}
{"smiles": "NC(=O)c1sc(-n2cnc3ccccc32)cc1OCc1ccccc1F", "note": "[GSK1024306]", "values": [{"measurement": "%Inh", "setting": "[1]", "result": 14, "unit": "%"}, {"measurement": "%Inh", "setting": "[2]", "result": 16, "unit": "%"}, {"measurement": "%Inh", "setting": "[3]", "result": 0, "unit": "%"}, {"measurement": "%Inh", "setting": "[4]", "result": 0, "unit": "%"}, {"measurement": "%Inh", "setting": "[5]", "result": 0, "unit": "%"}, {"measurement": "%Inh", "setting": "[6]", "result": 4, "unit": "%"}, {"measurement": "%Inh", "setting": "[7]", "result": 0, "unit": "%"}, {"measurement": "%Inh", "setting": "[8]", "result": 0, "unit": "%"}, {"measurement": "%Inh", "setting": "[9]", "result": 1, "unit": "%"}, {"measurement": "%Inh", "setting": "[10]", "result": 0, "unit": "%"}]}
{"smiles": "O=C(c1ccc(-c2cc(-c3c[nH]nc3-c3ccccn3)ccn2)cc1)N1CCCC1", "note": "[GW792479]", "values": [{"measurement": "%Inh", "setting": "[1]", "result": 8, "unit": "%"}, {"measurement": "%Inh", "setting": "[2]", "result": 0, "unit": "%"}, {"measurement": "%Inh", "setting": "[3]", "result": 0, "unit": "%"}, {"measurement": "%Inh", "setting": "[4]", "result": 16, "unit": "%"}, {"measurement": "%Inh", "setting": "[5]", "result": 9, "unit": "%"}, {"measurement": "%Inh", "setting": "[6]", "result": 0, "unit": "%"}, {"measurement": "%Inh", "setting": "[7]", "result": 0, "unit": "%"}, {"measurement": "%Inh", "setting": "[8]", "result": 0, "unit": "%"}, {"measurement": "%Inh", "setting": "[9]", "result": 3, "unit": "%"}, {"measurement": "%Inh", "setting": "[10]", "result": 0, "unit": "%"}]}
{"smiles": "Cn1ccc2ncnc(Oc3ccc(NC(=O)Nc4cccnc4)c(Cl)c3)c21", "values": [{"measurement": "%Inh", "setting": "[1]", "result": 17, "unit": "%"}, {"measurement": "%Inh", "setting": "[2]", "result": 24, "unit": "%"}, {"measurement": "%Inh", "setting": "[3]", "result": 38, "unit": "%"}, {"measurement": "%Inh", "setting": "[4]", "result": 1, "unit": "%"}, {"measurement": "%Inh", "setting": "[5]", "result": 16, "unit": "%"}, {"measurement": "%Inh", "setting": "[6]", "result": 0, "unit": "%"}, {"measurement": "%Inh", "setting": "[7]", "result": 19, "unit": "%"}, {"measurement": "%Inh", "setting": "[8]", "result": 12, "unit": "%"}, {"measurement": "%Inh", "setting": "[9]", "result": 0, "unit": "%"}, {"measurement": "%Inh", "setting": "[10]", "result": 91.8, "unit": "%"}]}
{"smiles": "COc1ccc(-c2nc3n(c2-c2ccncc2)CCC3)cc1", "note": "[SKF-104493]", "values": [{"measurement": "%Inh", "setting": "[1]; 1 µM", "result": "0% and 27%"}, {"measurement": "%Inh", "setting": "[2]; 1 µM", "result": "23% and 10%"}, {"measurement": "%Inh", "setting": "[3]", "result": 0, "unit": "%"}, {"measurement": "%Inh", "setting": "[4]", "result": 0, "unit": "%"}, {"measurement": "%Inh", "setting": "[5]", "result": 0, "unit": "%"}, {"measurement": "%Inh", "setting": "[6]; 1 µM", "result": "0% and 15%"}, {"measurement": "%Inh", "setting": "[7]", "result": 0, "unit": "%"}, {"measurement": "%Inh", "setting": "[8]; 1 µM", "result": "3% and 0%"}, {"measurement": "%Inh", "setting": "[9]; 1 µM", "result": "0% and 28%"}, {"measurement": "%Inh", "setting": "[10]; 1 µM", "result": "25% and 3%"}]}
